An excerpt weighted towards active compounds, which were near 18% of everything screened.
TDP1 inh – inhibitors of human tyrosyl-DNA phosphodiesterase TDP1 | Potency, µM (titrated, usually from 130 µM), for inactives: top-dose activity change, negative = inhibition, hits mostly inhibitors | recombinant TDP1, AlphaScreen DNA substrate cleavage | Q9NUW8 | actives 0.28% (n = 350,000); also: potency is read from the fitted curve at half-maximal effect; nearly all actives have a fitted effect of over 40% in size
Target sequence (Q9NUW8 whole entry, looked up): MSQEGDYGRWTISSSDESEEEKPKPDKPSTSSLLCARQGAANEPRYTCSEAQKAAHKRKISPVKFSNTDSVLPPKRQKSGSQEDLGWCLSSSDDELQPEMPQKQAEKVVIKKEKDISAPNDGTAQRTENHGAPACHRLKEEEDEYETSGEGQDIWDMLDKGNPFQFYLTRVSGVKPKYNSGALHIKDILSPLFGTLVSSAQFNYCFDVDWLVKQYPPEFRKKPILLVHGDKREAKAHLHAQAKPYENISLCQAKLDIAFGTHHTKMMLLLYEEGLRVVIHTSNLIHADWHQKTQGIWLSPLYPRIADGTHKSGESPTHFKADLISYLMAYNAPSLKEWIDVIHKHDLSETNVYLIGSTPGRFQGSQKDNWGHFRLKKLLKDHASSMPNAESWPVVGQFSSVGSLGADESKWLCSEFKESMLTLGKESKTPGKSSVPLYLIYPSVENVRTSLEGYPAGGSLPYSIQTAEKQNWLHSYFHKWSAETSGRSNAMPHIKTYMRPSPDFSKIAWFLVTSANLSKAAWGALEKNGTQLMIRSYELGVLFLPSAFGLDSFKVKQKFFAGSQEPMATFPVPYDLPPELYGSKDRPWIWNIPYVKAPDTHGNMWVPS
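Signal: AlphaScreen proximity between streptavidin donor and anti-FITC acceptor beads on intact substrate. Reaction: Tdp1 1 nM, substrate 15 nM final, 5 min RT after 15 min compound preincubation.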
Six1-Eya2 inh – blocks human Six1 binding to Eya2 | Q15475+O00167 | AlphaScreen GST-Six1/His-Eya2 binding, biochemical; active compounds read low | activity change, % (concentration not given with the values) | actives 0.56% (n = 360,000); in the data active = activity change below about -65%; inconclusive = mostly about -30% to -63%
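Homogeneous AlphaScreen proximity assay pairing GST-Six1 with His-tagged Eya2 (added as 5X mix: 250 nM and 500 nM) in 50 mM Tris pH 8.0, 300 mM NaCl, 1 mM TCEP. Glutathione donor and nickel acceptor beads; 1 h, 37 °C, dark.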
IL1B secr inh – blocks inflammasome-driven IL-1 beta release | AID 743279 | activity change, % at 57.5 µM | actives 4.7% (n = 360,000) | THP-1 LPS/ATP IL-1B secretion, AlphaLISA, 16 h; active compounds read low; in the data active = activity change below about -50%; inconclusive = mostly about -30% to -49%
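THP-1 cells pretreated 1 hr with compounds (up to 57.5 uM final), then stimulated with LPS (250 ng/mL final) plus ATP (1.25 mM final); secreted IL-1B measured by AlphaLISA after 16 hr, decreased signal indicating inhibition.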
CtBP-E1A inh – CtBP/E1A binding inhibition | activity change, % (no concentration beside the values) | AlphaScreen GST-E1A/His-CtBP binding, 1536-well; active compounds read low | actives 0.49% (n = 340,000) | AID 651724; in the data active = activity change below about -65%; inconclusive = mostly about -30% to -63%
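Homogeneous bead-based format: GST-tagged E1A captured on glutathione donor beads, His-tagged CtBP on nickel acceptor beads; compounds precede bead addition by 2 h at 37 °C.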
DT40 TDP1 CPT – DT40-hTDP1 cell growth loss with CPT | chicken DT40 Tdp1-/-;hTDP1 cells + 20 nM CPT, ATP luminescence, 48 h | Potency, µM (titrated, usually from 46.2 µM), inactives show at the highest dose activity change, negative = growth inhibition, actives largely listed as inhibitors | actives 12% (n = 420,000) | AID 686979; also: potency is read from the fitted curve at half-maximal effect; nearly all actives have a fitted effect of over 55% in size
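Cell growth measured by CellTiter-Glo luminescence after a minimum 48 h, 37 C compound exposure with 20 nM CPT in Tdp1-knockout DT40 cells stably expressing hTDP1, seeded 400/well; qHTS titration format.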
TDP1 cell noCPT – qHTS for Inhibitors of human tyrosyl-DNA phosphodiesterase 1 (TDP1): qHTS in cells in absence of CPT. DT40 Tdp1-/- hTDP1 cells, no CPT, ATP luminescence, 48 h. actives 15% (n = 420,000). Potency, µM (titrated, usually from 46.2 µM), for the others: at the top dose activity change, negative = growth inhibition, actives largely listed as inhibitors. AID 686978, 2013; also: potency is read from the fitted curve at half-maximal effect; nearly all actives have a fitted effect of over 55% in size
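Cells were dispensed at 400 per well, compounds added by pin tool, plates incubated ≥48 hr at 37 °C, then CellTiter-Glo added for 30 min at room temperature before luminescence reading. Line: DT40 Tdp1-/- complemented with hTDP1; camptothecin omitted.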
An asterisk follows results filed as active; ? = inconclusive; . = not tested or not shown; [ ] = another dose, or the depositor's remark. Unless noted, calls follow the shape of the dose curve; as a rule, active = well fitted curve in the direction sought with a large enough effect; inconclusive = small, poorly fitted or top-dose-only effect, or another doubt; inactive = no such curve, though single readings can be large; an effect the other way counts as inactive or inconclusive. % is scaled to controls: 0 for no effect and ±100 for the full control effect.

SMILES	TDP1 inh	Six1-Eya2 inh	IL1B secr inh	CtBP-E1A inh	DT40 TDP1 CPT	TDP1 cell noCPT
O=C(Nc1ccc(Cl)c(Cl)c1)C1CCN(C(=O)c2ccco2)CC1	4%	-8	-19	-1	16µM*	15µM*
Cc1cc(NC(=O)CSc2nncn2N)no1	3%	8	0	12	2%	-3%
Cc1nc2ccc(Br)cc2c2c1CC(CO)O2 (stereo not given)	.	7	15	5	-6%	2%
O=C(N[C@H]1CCCCNC1=O)c1cc(COc2ccc(F)cc2F)on1	2%	3	-10	.	-3%	-19%
CCCc1nn2c(=O)cc(COC(=O)c3ccccc3NC(=O)COc3ccccc3)nc2s1	1%	.	.	.	?	-20%
C=C(C)COc1ccc(-c2[nH]ncc2-c2ccc(Br)cc2)c(O)c1	0%	-3	-100*	1	4.6µM*	5.2µM*
COc1ccc(C2OC(=O)CC2C(=O)N2CCN(c3cc(Cl)ccc3C)CC2)cc1OC (stereo not given)	3%	2	-3	-1	21µM*	?
O=C(O)CCNc1ccc(NCCC(=O)O)c2c1C(=O)c1ccccc1C2=O	.	-85*	0	.	?	?
Cc1cc(C)c2nc(NC(=O)C3CSC4(C)CCC(=O)N34)sc2c1 (stereo not given)	2%	15	0	.	-45%	3.7µM*
CCOC(=O)CNC(=O)Cn1cnc2c(nnn2-c2ccc(C)cc2)c1=O	3%	0	26	41	?	-6%
COc1ccc(Cl)cc1NC(=O)COC(=O)C1CC(=O)N(Cc2ccccc2)C1 (stereo not given)	-4%	-2	23	.	-21%	-30%
Cn1cnc(S(=O)(=O)N2CCCC(C(=O)NCc3ccc(Cl)cc3)C2)c1 (stereo not given)	-4%	.	.	.	1%	2%
Cc1cccc(CCN2C(N(C)C)=NC[C@@H]2Cc2ccccc2)c1	1%	39	-59*	-25	?	?
CCCOc1ccccc1NC(=O)/C=C/C(N)=O	2%	7	-6	4	1.3µM*	2.5µM*
Cc1cc(C)c2nc(C(F)(F)F)nc(N3CCN(C(=O)c4ccco4)CC3)c2c1	0%	-4	?	2	26µM*	?
COc1ccccc1NC(=O)CSc1oc(-c2ccccc2)nc1S(=O)(=O)c1ccc(C)cc1	0%	.	.	.	18µM*	21µM*
Cc1ccccc1-c1cc(NCc2cccnc2)ncn1	.	.	.	.	-6%	10%
COCCN(C(=O)Cc1cccs1)c1nnc(-c2ccncc2)s1	4%	2	-21	-1	-7%	0%
COc1ccc(Cn2nnnc2C(c2cc3ccc(OC)cc3[nH]c2=O)N2CCC(C)CC2)cc1 (stereo not given)	-2%	-2	0	5	?	?
COC(=O)/C=C1\OCc2ccccc21	.	-4	15	4	14%	-6%
CCCCCC(=O)N1C[C@H](O)[C@@H](n2cc(COC(=O)c3ccccc3)nn2)C[C@@H]1c1ccc(OC)cc1	.	2	-1	7	-16%	-12%
CCOc1ccc(NC(C(=O)Nc2cccc(C(C)=O)c2)c2ccccc2)cc1 (stereo not given)	8%	?	0	9	15µM*	15µM*
COc1ccc(-c2cccc(-c3cc(=O)oc4cc(OC)c(OC)c(OC)c34)c2)cc1	0%[56.1 µM]	-2	72	-8	?	?
Cc1ccc(Nc2c(-c3ccc(C)o3)nc3cccc(C)n23)cc1	9%	.	.	.	11µM*	11µM*
O=C(CN1CCC(NC(=O)C2CCCCC2)CC1)Nc1ccccc1	.	7	-5	1	5%	-12%
